Screening results (PubChem BioAssay)
Hits are enriched below; roughly 8.9% of the tested compounds scored in any of these assays.
NPSR antagonist = qHTS Assay for Antagonists of the Neuropeptide S Receptor: cAMP Signal Transduction; Q6W5P4; CHO-NPSR cells, cAMP TR-FRET, antagonist mode; Potency, µM (top dose mostly 38.3 µM), for inactives: at the highest dose activity change, negative = inhibition, most hits filed as inhibitors; 220,000 compounds, 1% hits; AID 1461, 2008; also: potency is read from the fitted curve at half-maximal effect; nearly all actives have a fitted effect of over 50% in size
Target sequence (Q6W5P4 whole entry, looked up): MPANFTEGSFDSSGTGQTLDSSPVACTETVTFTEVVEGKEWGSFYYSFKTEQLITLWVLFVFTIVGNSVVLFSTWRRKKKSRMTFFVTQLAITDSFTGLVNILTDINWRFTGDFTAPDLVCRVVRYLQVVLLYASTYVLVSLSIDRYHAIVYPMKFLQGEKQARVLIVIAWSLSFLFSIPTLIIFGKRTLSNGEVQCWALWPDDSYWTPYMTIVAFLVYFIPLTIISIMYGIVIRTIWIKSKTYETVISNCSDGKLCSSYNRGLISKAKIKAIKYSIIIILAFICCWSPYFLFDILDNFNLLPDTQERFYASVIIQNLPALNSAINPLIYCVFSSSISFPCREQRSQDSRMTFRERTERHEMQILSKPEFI
IMPase Li cell = qHTS Assay for Identifying the Cell-Membrane Permeable IMPase Inhibitors: Potentiation with Lithium | CHO-M1 cells, IP1 TR-FRET (IP-One), carbachol + lithium | Potency, µM (highest dose often 59.4 µM), for the others: at the highest dose activity, negative = IMPase inhibition, hits mostly inhibitors | 210,000 compounds, 0.35% hits | AID 1457, 2008;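 also: IP1 builds up when IMPase is blocked and the TR-FRET signal falls; potency is read from the fitted curve at half-maximal effect; plate controls were basal vehicle for no effect and high inhibitor control for full effect; nearly all actives have a fitted effect of over 50% in size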
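Steps: plate 2000 CHO-M1 cells per well and culture 16–30 h; add compound and lithium; incubate 30 min, 37C; add d2-IP1 tracer and Eu cryptate anti-IP1 antibody in lysis buffer; read after 10 min at room temperature.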
IMPase inh = qHTS Assay for Identifying the Cell-Membrane Permeable IMPase Inhibitors | CHO-M1 cells, IP1 accumulation, HTRF TR-FRET ratio | inhibition (IP1 accumulation), % at 46.1 µM | 120,000 tested, under 10 active | AID 901, 2007 | Inositol monophosphatase 1 (Rattus norvegicus), P97697; active = well fitted curve in the direction sought with a large enough effect in the signal ratio, not every such curve was filed as active; inconclusive = small, poorly fitted or top-dose-only effect, or a change in a side signal; inactive = no such curve, though single readings can be large or run the other way; the % refers to the signal ratio;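 also: cells stimulated with carbachol in lithium chloride buffer; plate controls were DMSO basal wells for no effect and reference inhibitor wells for full effect; higher means more IMPase inhibition seen as more IP1 and lower FRET ratio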
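The IP-One HTRF competitive assay in carbachol-stimulated CHO-M1 cells quantifies cellular IP1. Compounds spanned up to 46 uM final, and activity is expressed as AC50 from concentration-response fits of the ratio and donor data.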
12-hLO inh = qHTS Assay for Inhibitors of 12-hLO (12-human lipoxygenase). purified 12-hLO, xylenol orange hydroperoxide absorbance. Polyunsaturated fatty acid lipoxygenase ALOX12 (Homo sapiens), P18054. AID 1452, 2008. Potency, µM (series often up to 57.1 µM), inactives show at the top dose activity change, negative = inhibition, most hits filed as inhibitors. 150,000 compounds, 0.12% hits; also: potency is read from the fitted curve at half-maximal effect; nearly all actives have a fitted effect of over 55% in size
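Purified human 12hLO (150 nM final) was preincubated with compounds for 15 min at room temperature in 25 mM Hepes pH 7.0, 0.01% Triton X-100, then reacted with 40 uM arachidonic acid for 30 min. Hydroperoxide was detected with ferrous iron/xylenol orange.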
ALDH1A1 inh = qHTS Assay for Inhibitors of Aldehyde Dehydrogenase 1 (ALDH1A1); 220,000 compounds, 7.3% hits; Aldehyde dehydrogenase 1A1 (Homo sapiens), P00352; Potency, µM (top dose mostly 75.3 µM), without a hit: at the top dose activity, negative = inhibition, most hits filed as inhibitors; Purified ALDH1A1, NADH fluorescence, propionaldehyde substrate; active = well fitted inhibition curve with a large enough effect, not every such curve was filed as active; inconclusive = small, poorly fitted or top-dose-only effect, or another doubt; inactive = no such curve, though single readings can be large or run the other way;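 also: potency is read from the fitted curve at half-maximal effect; plate controls were no enzyme wells and a reference inhibitor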
HPGD block = qHTS Assay for Inhibitors of HPGD (15-Hydroxyprostaglandin Dehydrogenase). purified HPGD, NADH fluorescence kinetic, PGE2 substrate. Potency, µM, for inactives: at the highest dose activity change, negative = inhibition, actives largely listed as inhibitors. 150,000 compounds, 4.3% hits; active = well fitted inhibition curve with a large enough effect, not every such curve was filed as active; inconclusive = small, poorly fitted or top-dose-only effect, or another doubt; inactive = no such curve, though single readings can be large or run the other way; also: potency is read from the fitted curve at half-maximal effect
Target sequence (P15428 whole entry, looked up): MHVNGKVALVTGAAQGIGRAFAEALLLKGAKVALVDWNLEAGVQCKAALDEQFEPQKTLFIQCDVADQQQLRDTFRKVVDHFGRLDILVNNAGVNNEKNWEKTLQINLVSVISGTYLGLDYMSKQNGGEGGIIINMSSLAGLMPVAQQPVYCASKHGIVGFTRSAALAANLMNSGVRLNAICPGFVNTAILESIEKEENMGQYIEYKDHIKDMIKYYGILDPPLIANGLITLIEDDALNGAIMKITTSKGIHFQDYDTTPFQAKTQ
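20 nM HPGD preincubated 15 min at room temperature with compound in 50 mM Tris-HCl pH 8, 0.01% Tween 20. Started with 1 mM NAD+ and 30 uM prostaglandin E2; NADH fluorescence (360/450 nm) read 5 times over 30-s intervals, last minus first.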
* marks the source's active call; other numbers are inactive results; ? = inconclusive; . = not tested or not shown; ! = not confirmed by another sample; [ ] = another dose, or the depositor's remark. Unless noted, calls follow the shape of the dose curve; as a rule, active = well fitted curve in the direction sought with a large enough effect; inconclusive = small, poorly fitted or top-dose-only effect, or another doubt; inactive = no such curve, though single readings can be large; an effect the other way counts as inactive or inconclusive. Unless noted, % is scaled to controls: 0 for no effect and ±100 for the full control effect.

SMILES	NPSR antagonist	IMPase Li cell	IMPase inh	12-hLO inh	ALDH1A1 inh	HPGD block
Cc1cccc(OCc2n[nH]c(=S)o2)c1C	-10%	0%	.	.	18µM*	.
Nc1ccccc1SCC(=O)Nc1nccs1	-12%	3%	.	.	1%	.
Cn1cnnc1SCC(=O)NCCC(c1ccccc1)c1ccccc1	5%[46.1 µM]	15%[38.3 µM]	-5	7%	-2%	-2%
CCOC(=O)c1ccc2c(c1)[nH]c(=S)n2CC	-16%	4%	.	.	25µM*	.
O=C(C1=C(O)C(=O)N(CCc2ccccc2)C1c1cccs1)c1ccco1 (stereo unspecified)	-50%	-22%	.	.	-3%	.
COc1cccc(NC(=O)NC(C)C2CC3CCC2C3)c1 (stereo unspecified)	-17%	23%	.	.	5µM*	.
CC(NC(=O)CNC(=S)N(Cc1cccs1)C1CCCC1)c1ccccc1 (stereo unspecified)	-33%	15%	.	.	16µM*	.
NNC(=O)c1cc(O)c(O)c(O)c1	0%	12%	.	.	25µM*	.
CCOC(=O)c1[nH]c2c(c1-c1ccc(OC)cc1)C(=O)CC(c1ccc(OC)c(OC)c1)C2 (stereo unspecified)	-13%	12%	.	0%	28µM*	-14%
CC1CCCN(c2ccc(C(=O)Nc3nnc(C4CC4)s3)cc2[N+](=O)[O-])C1 (stereo unspecified)	-23%	-11%	.	0%	2.8µM*	-2%
Cc1cccc(NC(=S)NNC(=S)NC2CCCCC2)c1C	1%	11%	.	.	2µM*	.
COc1ccccc1/C=N/NC(=O)c1cccc(NC(=O)c2ccccc2Cl)c1	-2%	7%	.	.	20µM*	.
COc1cc(C(=O)O/N=C2\C=CC(=O)C(C)=C2)cc(OC)c1OC	-9%[46.1 µM]	36%[38.3 µM]	14	-7%	14µM*	-15%
O=C1C=C[C@@H](O)[C@H]2[C@@H]3C(=O)N(Cc4ccccc4)C(=O)[C@@H]3CC[C@H]12	.	.	.	.	3.2µM*	.
COc1cc(/C=C2\C(=O)NN(c3ccccc3)C2=O)cc([N+](=O)[O-])c1O	-50%	21%	.	.	?	.
CC(C)Nc1nc2cccnc2s1	10%	.	.	.	.	.
C/C=C(\CS(=O)(=O)c1ccccc1)S(=O)(=O)c1ccccc1	-3%[46.1 µM]	12%[38.3 µM]	12	-3%	8.9µM*	-12%
Cc1cc(=O)[nH]c2n[nH]c(-c3ccccc3)c12	-6%[46.1 µM]	1%[38.3 µM]	2	2%	?	?
COc1cc(NS(=O)(=O)c2ccc(NC(C)=O)cc2)nc(OC)n1	-7%[46.1 µM]	0%[38.3 µM]	0	1%	?	2%
CCN1/C(=C2\C(=O)N(c3ccccc3)N=C2C)C=Cc2cc(C)ccc21	-13%	2%	.	-3%	10%	-3%
Cc1ccc2[nH]c(=O)c(CN(CCO)Cc3nnnn3CCc3ccccc3)cc2c1	-12%[46.1 µM]	18%[38.3 µM]	-3	-8%	?	2%
CCOC(=O)CC(=O)CSc1nc2nc(C)cc(C)n2n1	3%[46.1 µM]	9%[38.3 µM]	7	-9%	13µM*	16µM*
O=C(c1ccco1)N1CCN(C(=O)C2Cc3ccccc3CN2S(=O)(=O)c2ccc(F)cc2)CC1 (stereo unspecified)	?	-7%[38.3 µM]	6[9.22 µM]	-1%	?	-3%
CCc1cccc(CC)c1NC(=O)CSc1nc2ccc(N3C(=O)C4C(C3=O)[C@H]3C=C[C@@H]4C3)cc2s1 (stereo partly specified)	-4%	-1%	2	-1%	18µM*	20µM*
NNC(=O)c1sc2cc(C(F)(F)F)cnc2c1-c1ccccn1	-18%	-2%	.	.	7.1µM*	.
SMILES	NPSR antagonist	IMPase Li cell	IMPase inh	12-hLO inh	ALDH1A1 inh	HPGD block
O=S(=O)(c1ccc(-n2cnnn2)cc1)N1CCC(N2CCCCC2)CC1	21%	14%	.	.	1%	.
CC(C)C(=O)Nc1cccc(NC(=O)c2ccc(Cl)cc2Cl)c1	-13%	3%	.	-4%	11%	-4%
CC(=O)OCC(OC(C)=O)C(OC(C)=O)C(OC(C)=O)C(OC(C)=O)C(COC(C)=O)OC(C)=O (stereo unspecified)	.	-4%	.	-1%	11%	-9%
Nn1c(Cc2cccc3ccccc23)nnc1SCc1ccccc1Cl	-9%	15%	.	-6%	6%	?
Nn1c(Cc2ccc(Br)cc2)n[nH]c1=S	0%	0%	.	.	11µM*	.
COc1cc(C(=O)NCC(c2ccco2)N2CCCC2)ccc1OCc1c(C)noc1C (stereo unspecified)	-10%[46.1 µM]	23%[38.3 µM]	0	2%	2%	-8%
O=S(=O)(Nc1ccc(N2CCOCC2)cc1)c1ccc2ccccc2c1	-13%[46.1 µM]	10%[38.3 µM]	-4	-9%	?	-21%
COc1ccc2nc(N3CCCCC3)c(/C=C3\SC(=S)NC3=O)cc2c1	-31%	.	.	.	.	.
CCCS(=O)(=O)N1CCN(CCCc2ccccc2)CC1	-13%[46.1 µM]	-11%[38.3 µM]	-4	0%	-5%	1%
Cc1ccc2nc(SCC(=O)O)nc(C)c2c1	18%[46.1 µM]	-13%[38.3 µM]	4	-6%	?	-26%
CC1=C(C(=O)Nc2cc(-c3cccc(F)c3)[nH]n2)C2(CCCCC2)OC1=O	-13%[46.1 µM]	-3%[38.3 µM]	-2	-2%	4%	-4%
CN(Cc1ccccc1)C(=O)c1ccco1	-3%	1%	.	.	5%	.
CC1N/C(=C\C(=O)c2ccccc2)N(O)C1(C)C (stereo unspecified)	-3%[46.1 µM]	-5%[38.3 µM]	-9	-4%	-3%	14µM*
C=CCn1c(SCc2nc3ccccc3nc2C)nnc1-c1ccoc1C	?	32%[38.3 µM]	-5	-6%	1.6µM*	25µM*
CCN(C(=O)c1ccc2c(Cl)c3c(nc2c1)CCC3)c1ccc(C)c(C)c1	-48%	18%	.	-3%	14µM*	?
O=C(CCC1CCCCC1=O)c1ccccc1 (stereo unspecified)	6%[46.1 µM]	2%[38.3 µM]	?	-3%	-2%	-19%
CN1CCN(CCCC(=O)c2ccc(C3CCCC3)cc2)CC1	19%	11%	.	-2%	?	-7%
Cc1ccc(NC(=O)Nc2ccc(C(=O)N3CCOCC3)cc2)cc1	-2%[46.1 µM]	12%[38.3 µM]	2	-2%	8%	-27%
N#C/C(=C\c1cc([N+](=O)[O-])c(N2CCOCC2)cc1N1CCOCC1)c1nc2ccccc2[nH]1	-11%[46.1 µM]	57%[38.3 µM]	4[1.84 µM]	0%	-14%	14µM*
O=C(CSc1nnnn1-c1ccc(F)cc1)c1ccc(O)c(O)c1	-4%	31%	.	.	22µM*	.
CC(=C1C(=O)c2ccccc2C1=O)N1CCN(Cc2ccccc2)CC1	-12%[46.1 µM]	24%[38.3 µM]	0	12%	10µM*	2%
CCC(OC(=O)c1cccs1)C(=O)NCc1ccco1 (stereo unspecified)	-1%[46.1 µM]	27%[38.3 µM]	6	6%	22µM*	-15%
COc1cccc(C(=O)Nc2ccccc2)c1	5%[46.1 µM]	7%[38.3 µM]	2	1%	2%	-21%
COc1ccc(CNC(=O)C(c2ccco2)N(C(=O)Cc2cccs2)c2cccnc2)cc1 (stereo unspecified)	-2%	0%	.	.	1%	.
